# ± gives the standard deviation.
# T1: HaloTag-ATRX ADD domain (163-292)
# T1 chain: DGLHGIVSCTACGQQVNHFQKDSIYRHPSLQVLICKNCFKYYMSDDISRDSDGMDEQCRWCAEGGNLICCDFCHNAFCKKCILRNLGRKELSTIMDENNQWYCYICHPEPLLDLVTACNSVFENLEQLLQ
# B1: H3 5-17 Q T A Rcit Kme S T G G K A P R (peptide)
# chain: QTARKSTGGKAPR
# B2: H3 5-17 Q T A R Kme3 S T G G Kme2 A P R (peptide)
# chain: QTARKSTGGKAPR
# B3: H3 5-17 Q T A Rme Kme S T G G K A P R (peptide)
# chain: QTARKSTGGKAPR
# B4: H3 5-17 Q T A R Kme3 S T G G Kme A P R (peptide)
# chain: QTARKSTGGKAPR
# B5: H3 5-17 Q T A R K S T G G Kac A P R (peptide)
# chain: QTARKSTGGKAPR
# B6: H3 5-17 Q T A Rcit Kac S T G G K A P R (peptide)
# chain: QTARKSTGGKAPR
# B7: H3 5-17 Q T A R Kme3 S T G G Kme3 A P R (peptide)
# chain: QTARKSTGGKAPR
# B8: H3 5-17 Q T A Rcit K S T G G K A P R (peptide)
# chain: QTARKSTGGKAPR
# B9: H3 5-17 Q T A Rcit Kme3 S T G G K A P R (peptide)
# chain: QTARKSTGGKAPR
# B10: H3 5-17 Q T A R Kme3 Sph T G G K A P R (peptide)
# chain: QTARKSTGGKAPR
# How the values were obtained:
# Assay in all cases: peptide microarray binding signal (635 nm), min-max normalized on array (fraction of array maximum); higher = stronger binding
# Conditions in all cases: peptide region: H3 5-17
# [1] = molecular target: T1, HaloTag-ATRX ADD domain (163-292)
# In short: (§1)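 Histone 13-mer peptide–cellulose conjugates were printed in triplicate on nitrocellulose with a Cy3 tracer, then blocked overnight at 4°C. Arrays were probed for 1 h at 4°C with biotin-labelled HaloTag reader fusions (10 nM to 1 μM) plus streptavidin-Alexa Fluor 647, or with rabbit histone antibodies (1:10,000 to 1:2,000) plus anti-rabbit Alexa 647. An Axon GenePix 4000B scanned 635 nm for signal and 532 nm for misprints. Binding signal is the triplicate-spot mean intensity, min-max scaled per library.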
# [2] = molecular target: HaloTag-ING2 PHD (mouse Ing2 200-280)
# In short: as §1
# [3] = molecular target: anti-H3K4me3 antibody ab8580
# In short: as §1
# [4] = molecular target: anti-H3K9me3 antibody ab8898
# In short: as §1
# [5] = peptide modifications: H3R8cit H3K9me1, binder concentration: 1:2,000 dilution
# [6] = peptide modifications: H3R8cit H3K9me1, binder concentration: 1:10,000 dilution
# [7] = peptide modifications: H3K9me3 H3K14me2, binder concentration: 1:2,000 dilution
# [8] = peptide modifications: H3K9me3 H3K14me2, binder concentration: 1:10,000 dilution
# [9] = peptide modifications: H3R8me1 H3K9me1, binder concentration: 1:2,000 dilution
# [10] = peptide modifications: H3R8me1 H3K9me1, binder concentration: 1:10,000 dilution
# [11] = peptide modifications: H3K9me3 H3K14me1, binder concentration: 1:2,000 dilution
# [12] = peptide modifications: H3K9me3 H3K14me1, binder concentration: 1:10,000 dilution
# [13] = peptide modifications: H3K14ac, binder concentration: 1:2,000 dilution
# [14] = peptide modifications: H3K14ac, binder concentration: 1:10,000 dilution
# [15] = peptide modifications: H3R8cit H3K9ac, binder concentration: 1:2,000 dilution
# [16] = peptide modifications: H3R8cit H3K9ac, binder concentration: 1:10,000 dilution
# [17] = peptide modifications: H3K9me3 H3K14me3, binder concentration: 1:2,000 dilution
# [18] = peptide modifications: H3K9me3 H3K14me3, binder concentration: 1:10,000 dilution
# [19] = peptide modifications: H3R8cit, binder concentration: 1:2,000 dilution
# [20] = peptide modifications: H3R8cit, binder concentration: 1:10,000 dilution
# [21] = peptide modifications: H3R8cit H3K9me3, binder concentration: 1:2,000 dilution
# [22] = peptide modifications: H3R8cit H3K9me3, binder concentration: 1:10,000 dilution
# [23] = peptide modifications: H3K9me3 H3S10ph, binder concentration: 1:2,000 dilution
# [24] = peptide modifications: H3K9me3 H3S10ph, binder concentration: 1:10,000 dilution
binder,measurement,setting,value
B1,peptide microarray binding signal,"[1]; peptide modifications: H3R8cit H3K9me1, binder concentration: 50 nM",0.00686 ± 0.00018
same,peptide microarray binding signal,"[1]; peptide modifications: H3R8cit H3K9me1, binder concentration: 500 nM",0.0113 ± 0.00044
same,peptide microarray binding signal,"[2]; peptide modifications: H3R8cit H3K9me1, binder concentration: 10 nM",0.0186 ± 0.0018
same,peptide microarray binding signal,"[2]; peptide modifications: H3R8cit H3K9me1, binder concentration: 100 nM",0.0317 ± 0.0022
same,peptide microarray binding signal,[3]; [5],0.00427 ± 0.00041
same,peptide microarray binding signal,[3]; [6],0.00394 ± 6.2e-05
same,peptide microarray binding signal,[4]; [5],0.00462 ± 0.00021
same,peptide microarray binding signal,[4]; [6],0.00311 ± 7e-05
B2,peptide microarray binding signal,"[1]; peptide modifications: H3K9me3 H3K14me2, binder concentration: 50 nM",0.0125 ± 0.00061
same,peptide microarray binding signal,"[1]; peptide modifications: H3K9me3 H3K14me2, binder concentration: 500 nM",0.0226 ± 0.0018
same,peptide microarray binding signal,"[2]; peptide modifications: H3K9me3 H3K14me2, binder concentration: 10 nM",0.0179 ± 0.0015
same,peptide microarray binding signal,"[2]; peptide modifications: H3K9me3 H3K14me2, binder concentration: 100 nM",0.0366 ± 0.016
same,peptide microarray binding signal,[3]; [7],0.117 ± 0.017
same,peptide microarray binding signal,[3]; [8],0.082 ± 0.012
same,peptide microarray binding signal,[4]; [7],0.869 ± 0.044
same,peptide microarray binding signal,[4]; [8],1 ± 0.084
B3,peptide microarray binding signal,"[1]; peptide modifications: H3R8me1 H3K9me1, binder concentration: 50 nM",0.01 ± 0.0016
same,peptide microarray binding signal,"[1]; peptide modifications: H3R8me1 H3K9me1, binder concentration: 500 nM",0.0241 ± 0.0051
same,peptide microarray binding signal,"[2]; peptide modifications: H3R8me1 H3K9me1, binder concentration: 10 nM",0.0382 ± 0.016
same,peptide microarray binding signal,"[2]; peptide modifications: H3R8me1 H3K9me1, binder concentration: 100 nM",0.0483 ± 0.0026
same,peptide microarray binding signal,[3]; [9],0.0217 ± 0.00038
same,peptide microarray binding signal,[3]; [10],0.0201 ± 0.0019
same,peptide microarray binding signal,[4]; [9],0.034 ± 0.009
same,peptide microarray binding signal,[4]; [10],0.0236 ± 0.0018
B4,peptide microarray binding signal,"[1]; peptide modifications: H3K9me3 H3K14me1, binder concentration: 50 nM",0.00285 ± 0.00016
same,peptide microarray binding signal,"[1]; peptide modifications: H3K9me3 H3K14me1, binder concentration: 500 nM",0.00524 ± 0.00015
same,peptide microarray binding signal,"[2]; peptide modifications: H3K9me3 H3K14me1, binder concentration: 10 nM",0.00406 ± 0.00024
same,peptide microarray binding signal,"[2]; peptide modifications: H3K9me3 H3K14me1, binder concentration: 100 nM",0.0116 ± 0.00073
same,peptide microarray binding signal,[3]; [11],0.00483 ± 0.00038
same,peptide microarray binding signal,[3]; [12],0.00251 ± 9.7e-05
same,peptide microarray binding signal,[4]; [11],0.175 ± 0.043
same,peptide microarray binding signal,[4]; [12],0.0981 ± 0.043
B5,peptide microarray binding signal,"[1]; peptide modifications: H3K14ac, binder concentration: 50 nM",0.01348 ± 6.3e-05
same,peptide microarray binding signal,"[1]; peptide modifications: H3K14ac, binder concentration: 500 nM",0.0307 ± 0.0021
same,peptide microarray binding signal,"[2]; peptide modifications: H3K14ac, binder concentration: 10 nM",0.0491 ± 0.007
same,peptide microarray binding signal,"[2]; peptide modifications: H3K14ac, binder concentration: 100 nM",0.0789 ± 0.0089
same,peptide microarray binding signal,[3]; [13],0.0163 ± 0.0012
same,peptide microarray binding signal,[3]; [14],0.0226 ± 0.0018
same,peptide microarray binding signal,[4]; [13],0.0103 ± 0.00042
same,peptide microarray binding signal,[4]; [14],0.00657 ± 0.0006
B6,peptide microarray binding signal,"[1]; peptide modifications: H3R8cit H3K9ac, binder concentration: 50 nM",0.0106 ± 0.00074
same,peptide microarray binding signal,"[1]; peptide modifications: H3R8cit H3K9ac, binder concentration: 500 nM",0.0249 ± 0.0053
same,peptide microarray binding signal,"[2]; peptide modifications: H3R8cit H3K9ac, binder concentration: 10 nM",0.0426 ± 0.0074
same,peptide microarray binding signal,"[2]; peptide modifications: H3R8cit H3K9ac, binder concentration: 100 nM",0.0673 ± 0.0053
same,peptide microarray binding signal,[3]; [15],0.0133 ± 0.0056
same,peptide microarray binding signal,[3]; [16],0.0146 ± 0.0065
same,peptide microarray binding signal,[4]; [15],0.0143 ± 0.0052
same,peptide microarray binding signal,[4]; [16],0.0112 ± 0.00045
B7,peptide microarray binding signal,"[1]; peptide modifications: H3K9me3 H3K14me3, binder concentration: 50 nM",0.00721 ± 0.00063
same,peptide microarray binding signal,"[1]; peptide modifications: H3K9me3 H3K14me3, binder concentration: 500 nM",0.00614 ± 0.00023
same,peptide microarray binding signal,"[2]; peptide modifications: H3K9me3 H3K14me3, binder concentration: 10 nM",0.00549 ± 0.00022
same,peptide microarray binding signal,"[2]; peptide modifications: H3K9me3 H3K14me3, binder concentration: 100 nM",0.00609 ± 0.00036
same,peptide microarray binding signal,[3]; [17],0.0344 ± 0.0088
same,peptide microarray binding signal,[3]; [18],0.0374 ± 0.015
same,peptide microarray binding signal,[4]; [17],0.241 ± 0.054
same,peptide microarray binding signal,[4]; [18],0.261 ± 0.13
B8,peptide microarray binding signal,"[1]; peptide modifications: H3R8cit, binder concentration: 50 nM",0.0063 ± 0.00069
same,peptide microarray binding signal,"[1]; peptide modifications: H3R8cit, binder concentration: 500 nM",0.00719 ± 0.0018
same,peptide microarray binding signal,"[2]; peptide modifications: H3R8cit, binder concentration: 10 nM",0.0115 ± 0.0029
same,peptide microarray binding signal,"[2]; peptide modifications: H3R8cit, binder concentration: 100 nM",0.00574 ± 0.00039
same,peptide microarray binding signal,[3]; [19],0.00504 ± 0.0019
same,peptide microarray binding signal,[3]; [20],0.0142 ± 0.0043
same,peptide microarray binding signal,[4]; [19],0.00642 ± 0.0027
same,peptide microarray binding signal,[4]; [20],0.00588 ± 0.00093
B9,peptide microarray binding signal,"[1]; peptide modifications: H3R8cit H3K9me3, binder concentration: 50 nM",0.0148 ± 0.00057
same,peptide microarray binding signal,"[1]; peptide modifications: H3R8cit H3K9me3, binder concentration: 500 nM",0.036 ± 0.002
same,peptide microarray binding signal,"[2]; peptide modifications: H3R8cit H3K9me3, binder concentration: 10 nM",0.0937 ± 0.0048
same,peptide microarray binding signal,"[2]; peptide modifications: H3R8cit H3K9me3, binder concentration: 100 nM",0.102 ± 0.013
same,peptide microarray binding signal,[3]; [21],0.453 ± 0.025
same,peptide microarray binding signal,[3]; [22],0.334 ± 0.09
same,peptide microarray binding signal,[4]; [21],1 ± 0.068
same,peptide microarray binding signal,[4]; [22],0.952 ± 0.059
B10,peptide microarray binding signal,"[1]; peptide modifications: H3K9me3 H3S10ph, binder concentration: 50 nM",0.005862 ± 5.4e-05
same,peptide microarray binding signal,"[1]; peptide modifications: H3K9me3 H3S10ph, binder concentration: 500 nM",0.0171 ± 0.00064
same,peptide microarray binding signal,"[2]; peptide modifications: H3K9me3 H3S10ph, binder concentration: 10 nM",0.00358 ± 0.00073
same,peptide microarray binding signal,"[2]; peptide modifications: H3K9me3 H3S10ph, binder concentration: 100 nM",0.0227 ± 0.0053
same,peptide microarray binding signal,[3]; [23],0.00466 ± 0.0006
same,peptide microarray binding signal,[3]; [24],0.00913 ± 0.0042
same,peptide microarray binding signal,[4]; [23],0.362 ± 0.11
same,peptide microarray binding signal,[4]; [24],0.273 ± 0.078
